In the supplement of paper PMC10811239:

Tests used:
Experiment in all cases: bioluminescence (viable cell) signal fold change after vs before treatment, normalised to DMSO (ratio); higher = more tumour cell growth / less inhibition
Conditions in all cases: 10 µM; treatment time 6 days
[1] = system: LEGO organoid PT (PTEN-/-; TP53-/-)
Method: (§1)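 Luc2-labelled iPSC-derived glioblastoma-like organoids (LEGOs, genotypes PT = PTEN-/-;TP53-/-, PTCC = plus CDKN2A/B-/-, PTN = plus NF1-/-) were treated with 10 uM drug for 6 days (applied every other day) at 37 C. Bioluminescence imaging was done before treatment and 2 days after the last dose. BLI signals were normalised to the DMSO control on the same day and then to the pre-treatment signal (N=3).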

[2] = system: LEGO organoid PTCC (PTEN-/-; TP53-/-; CDKN2A-/-; CDKN2B-/-)
Method: as §1

[3] = system: LEGO organoid PTN (PTEN-/-; TP53-/-; NF1-/-)
Method: as §1

| SMILES | bioluminescence [1] | bioluminescence [2] | bioluminescence [3] |
| --- | --- | --- | --- |
| CC(C)(Sc1cc(C(C)(C)C)c(O)c(C(C)(C)C)c1)Sc1cc(C(C)(C)C)c(O)c(C(C)(C)C)c1 [Probucol] | 0.49 | 0.73 | 0.748 |
| CCc1c2c(nc3ccc(OC(=O)N4CCC(N5CCCCC5)CC4)cc13)-c1cc3c(c(=O)n1C2)COC(=O)[C@]3(O)CC [Irinotecan] | 2.7 | 2.25 | 0.884 |
| Cc1nc2n(c(=O)c1CCN1CCC(c3noc4cc(F)ccc34)CC1)CCCC2O (configuration not stated) [Paliperidone] | 1.4 | 0.722 | 0.593 |
| Cl.O[C@@H](c1cc(C(F)(F)F)nc2c(C(F)(F)F)cccc12)[C@H]1CCCCN1 [Mefloquine hydrochloride] | 0.499 | 0.922 | 0.359 |
| COCCOC(=O)C1=C(C)NC(C)=C(C(=O)OC(C)C)C1c1cccc([N+](=O)[O-])c1 (configuration not stated) [Nimodipine] | 1.49 | 1.61 | 1.19 |
| CCC1(c2ccccc2)C(=O)NCNC1=O [Primidone] | 0.985 | 0.824 | 0.89 |
| CCn1c(=O)c2c(nc(/C=C/c3ccc(OC)c(OC)c3)n2C)n(CC)c1=O [Istradefylline] | 0.737 | 3.38 | 6.31 |
| CC1COc2c(N3CCN(C)CC3)c(F)cc3c(=O)c(C(=O)O)cn1c23 (configuration not stated) [Ofloxacin] | 1.08 | 2.88 | 1.19 |
| CN1CCN(CCCN2c3ccccc3Sc3ccc(C(F)(F)F)cc32)CC1.Cl.Cl [Trifluoperazine dihydrochloride] | 0.771 | 1.31 | 1.23 |
| CC(C(=O)O)c1ccc(-c2ccccc2)c(F)c1 (configuration not stated) [Flurbiprofen] | 1.09 | 0.856 | 1.47 |
| CC(C)c1nc(CN(C)C(=O)N[C@H](C(=O)N[C@@H](Cc2ccccc2)C[C@H](O)[C@H](Cc2ccccc2)NC(=O)OCc2cncs2)C(C)C)cs1 [Ritonavir] | 1.3 | 2 | 1.83 |
| CN(CCOc1ccc(CC2SC(=O)NC2=O)cc1)c1ccccn1 (configuration not stated) [Rosiglitazone] | 0.664 | 1.87 | 1.22 |
| Cc1[nH]c(=O)c(C#N)cc1-c1ccncc1 [Milrinone] | 1.11 | 1.63 | 1.34 |
| CO[C@H]1/C=C/O[C@@]2(C)Oc3c(C)c(O)c4c(O)c(c(/C=N/N5CCN(C)CC5)c(O)c4c3C2=O)NC(=O)/C(C)=C\C=C\[C@H](C)[C@H](O)[C@@H](C)[C@@H](O)[C@@H](C)[C@H](OC(C)=O)[C@@H]1C [Rifampicin] | 3.6 | 0.603 | 0.579 |
| CC(=O)O.Cc1c(-c2ccc(O)cc2)n(Cc2ccc(OCCN3CCCCCC3)cc2)c2ccc(O)cc12 [Bazedoxifene acetate] | 0.897 | 1.37 | 0.0363 |
| CN[C@H]1CC[C@@H](c2ccc(Cl)c(Cl)c2)c2ccccc21.Cl [Sertraline hydrochloride] | 0.66 | 0.888 | 1.32 |
| CO/N=C(\C(=O)N[C@@H]1C(=O)N2C(C(=O)[O-])=C(CSc3nc(=O)c([O-])nn3C)CS[C@H]12)c1csc(N)n1.CO/N=C(\C(=O)N[C@@H]1C(=O)N2C(C(=O)[O-])=C(CSc3nc(=O)c([O-])nn3C)CS[C@H]12)c1csc(N)n1.O.O.O.O.O.O.O.[Na+].[Na+].[Na+].[Na+] [Ceftriaxone sodium] | 0.964 | 1.62 | 2.01 |
| Cl.O=c1n(CCCN2CCN(c3cccc(Cl)c3)CC2)nc2ccccn12 [Trazodone hydrochloride] | 1.97 | 2.62 | 0.985 |
| Cc1ccc(C(=O)c2cc(O)c(O)c([N+](=O)[O-])c2)cc1 [Tolcapone] | 1.1 | 2.93 | 1.31 |
| C=CC(=O)Nc1cc(Nc2nccc(-c3cn(C)c4ccccc34)n2)c(OC)cc1N(C)CCN(C)C [Osimertinib] | 0.644 | 0.0861 | 0.0227 |
| N[C@H]1CONC1=O [L-Cycloserine] | 0.758 | 1.26 | 0.884 |
| O=C(O)c1cc(/N=N/c2ccc(S(=O)(=O)Nc3ccccn3)cc2)ccc1O [Sulfasalazine] | 0.941 | 1.43 | 0.504 |
| COC(=O)C1=C(C)NC(C)=C(C(=O)OCCN(C)Cc2ccccc2)C1c1cccc([N+](=O)[O-])c1.Cl (configuration not stated) [Nicardipine hydrochloride] | 0.99 | 1.19 | 1.14 |
| CC1(C)O[C@@H]2[C@@H](CO[C@@]3(COS(N)(=O)=O)OC(C)(C)O[C@@H]23)O1 [Topiramate] | 1.02 | 1.62 | 5.65 |
| CN(C/C=C/C#CC(C)(C)C)Cc1cccc2ccccc12 [Terbinafine] | 0.601 | 1.04 | 2.32 |
| Clc1ccc(COC(Cn2ccnc2)c2ccc(Cl)cc2Cl)c(Cl)c1.O=[N+]([O-])O (configuration not stated) [Miconazole nitrate] | 0.225 | 0.22 | 1.21 |
| Nc1cccc2c1C(=O)N(C1CCC(=O)NC1=O)C2=O (configuration not stated) [Pomalidomide] | 1.5 | 2.56 | 1.12 |
| CO[C@H]1/C=C/O[C@@]2(C)Oc3c(C)c(O)c4c(O)c(c(/C=N/N5CCN(C6CCCC6)CC5)c(O)c4c3C2=O)NC(=O)/C(C)=C\C=C\[C@H](C)[C@H](O)[C@@H](C)[C@@H](O)[C@@H](C)[C@H](OC(C)=O)[C@@H]1C [Rifapentine] | 3.28 | 0.434 | 1.39 |
| Nc1nc(Cl)nc2c1ncn2[C@H]1C[C@H](O)[C@@H](CO)O1 [Cladribine] | 1.81 | 1.17 | 1.05 |
